According to PubChem BioAssay AID2417 (National Center for Advancing Translational Sciences (NCATS), 2010):
In all, about 140,000 compounds went through this assay and about 4,300 (3.1%) were called active. Roughly 21% stayed inconclusive and do not appear here. The sample holds actives, similar compounds and a random draw of the others, so the mix is not that of the screen. A number with no mark means an inactive call.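 Rule for the calls: active = readout at or below -70, meaning at least 70% loss of cells showing the perinucleolar compartment, a nuclear body marking cancer cells; inconclusive = readout between -30 and a set limit; inactive = the rest.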

Experiment: High Content Assay for Compounds that inhibit the Assembly of the Perinucleolar Compartment;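 note: plate controls were DMSO wells for no effect and camptothecin positive control wells for full effect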
Details: PC3M PTB-GFP, PNC prevalence imaging, 16 h; at 10 µM; stronger effect = lower value
How it was run: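 Read-out is percentage of cells bearing a perinucleolar compartment, from automated 20x imaging of fixed, Hoechst-stained PC3M PTB-GFP cells. Cells were seeded 4 h, then exposed 16 h to compound (23 nl of library stock) in duplicate plates.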

Row | Structure (SMILES) | activity change (PNC), negative = inhibition
1 | COC(=O)[C@@H]1CC[C@H](C)[C@@H](c2ccc(C)cc2)N1C(=O)c1ccc(/C=N/O[C@H](C)c2cn([C@@H]3COC[C@H]3O)nn2)cc1 | 39.9%
2 | CCCOC(=O)c1[nH]c2c(c1C)C(=O)CC(c1cc(OC)c(OC)c(OC)c1)C2 (stereo not drawn) | 10.3%
3 | CNC(=O)/C(C#N)=C/c1c(F)cccc1Cl | 52.2%
4 | COc1ccccc1N(C(=O)Cn1nnc2ccccc21)C(C(=O)NCc1ccco1)c1ccc(C)o1 (stereo not drawn) | 20.9%
5 | Cc1ccccc1N1CCN(CCCOc2ccc3c(C)cc(=O)oc3c2)CC1 | -23.3%
6 | O=C(N/N=C/c1ccc(O)cc1)/C(=C/c1ccc([N+](=O)[O-])cc1)NC(=O)c1ccccc1 | -101% (active)
7 | CN(CC(=O)Nc1ccc(S(=O)(=O)N2CCCC2)cc1)Cc1ccc(Cl)c(Cl)c1 | 14.3%
8 | O=C(NC(=S)N1CCN(Cc2ccccc2)CC1)c1ccccc1 | -17%
9 | CCc1nc(N2CCN(c3nc(C)cc(C)n3)CC2)c2oc3ccccc3c2n1 | -21.5%
10 | Cc1ccc2c(c1)C(c1ccccc1)N(C(=O)c1ccc(S(=O)(=O)N3CCOCC3)cc1)CC(=O)N2 (stereo not drawn) | 7.14%
11 | CCC(C)(C)C1CCC(=NNC(=O)c2ccc(Br)o2)CC1 (stereo not drawn) | -3.73%
12 | CC(C)(C)NC(=O)Cn1nnc(-c2ccccc2Cl)n1 | 25.1%
13 | Cc1cc(C(=O)COC(=O)c2cccs2)c(C)n1-c1c(C)n(C)n(-c2ccccc2)c1=O | -127% (active)
14 | COc1ccccc1C1SCCN1C(=O)c1ccc([N+](=O)[O-])cc1 (stereo not drawn) | 15%
15 | O=C(C/C(=N\NC(=O)c1ccccc1Br)C(F)(F)F)c1cccs1 | -25.7%
16 | CCn1c(/C=N/NC(=O)c2ccc(OC)cc2)nc2ccccc21 | 27.2%
17 | O=C(N/N=C\c1ccc(Br)cc1)c1ccc(Cn2cccn2)o1 | -11.4%
18 | O=C(O)CCC(=O)Nc1ccc(N2CCOCC2)cc1 | -23.8%
19 | COc1cc(NC(=O)COC(=O)CSc2ccc3ccccc3c2)c(C)cc1[N+](=O)[O-] | 0.296%
20 | COc1ccc(NC(=S)NCc2cccs2)c(OC)c1 | -5.37%

Row | Structure (SMILES) | activity change (PNC), negative = inhibition
21 | C/C(=N/NS(=O)(=O)c1ccccc1)c1ccc(NC(=O)C(F)(F)F)cc1 | 8.62%
22 | COc1ccc(C)cc1NC(=O)C(Sc1ccccc1)c1ccccc1 (stereo not drawn) | -2.98%
23 | CC(NC(=O)c1cc(-c2ccccc2)on1)c1ccccc1 (stereo not drawn) | -97.3% (active)
24 | Cc1cc(Nc2ccccc2)n(C(=O)c2ccc(N)cc2)n1 | -86.2% (active)
25 | CC(Sc1cccc[n+]1[O-])C(=O)Nc1cccc(S(=O)(=O)N2CCOCC2)c1 (stereo not drawn) | -7.27%
26 | O=C(CCN1C(=O)c2ccccc2C1=O)NNC(=O)c1ccc(Cl)cc1Cl | 53%
27 | COC(=O)c1cn(-c2ccccc2)nc1-c1cccnc1 | -22.9%
28 | CCCCNc1nc2c(c(=O)[nH]c(=O)n2C)n1CCOc1ccccc1 | 44.9%
29 | CCCCOC(=O)c1[nH]c(C)c(C(=O)OC)c1C | -88.2% (active)
30 | O=C(Oc1cccc(N2C(=O)C3C4c5ccccc5C(c5ccccc54)C3C2=O)c1)c1ccco1 (stereo not drawn) | -97.3% (active)
31 | CCCCN(Cc1ccccc1)C(=O)C1CCN(Cc2sccc2C)CC1 | 30.3%
32 | CC(=O)Nc1ccc(NC(=O)c2sc3nc4c(c(-c5ccc(C)cc5)c3c2N)CCC4)cc1 | 14%
33 | Cc1ccc(N(CC(=O)Nc2cccc(N(C)S(C)(=O)=O)c2)S(C)(=O)=O)cc1 | 24.2%
34 | COc1ccc(/C=C/C(=O)OCC(=O)NCc2cccs2)cc1OC | -1.51%
35 | Cc1cccc(NC(=O)C2CCN(S(=O)(=O)c3cccc4cccnc34)CC2)c1 | 20.6%
36 | Brc1ccc(C2CC(c3ccccc3)=Nc3ccccc3N2)cc1 (stereo not drawn) | -29.2%
37 | Cc1cccc(NC(=O)c2sc(-c3ccccc3)nc2-c2ccc([N+](=O)[O-])cc2)c1 | -100% (active)
38 | CCC1CCCCN1C(=S)Nc1ccc(C(C)=O)cc1 (stereo not drawn) | 83.7%
39 | C=C(C)CNC(=S)/N=c1\scc(C)n1CC | -100% (active)
40 | Cc1nc2ccccc2nc(C)c1=NOCc1ccc(Cl)cc1Cl | -24.9%

Row | Structure (SMILES) | activity change (PNC), negative = inhibition
41 | COc1ccccc1N1CCN(C(=O)c2cc(-c3ccc(Br)cc3)on2)CC1 | 15.5%
42 | COc1ccc(C(=O)N2CC3(C)CC2CC(C)(C)C3)cc1OC (stereo not drawn) | -104% (active)
43 | COc1cccc(CNCCc2c[nH]c3ccccc23)c1OCc1ccccc1F | 9.41%
44 | Cc1ccc(S(=O)(=O)N(CC(=O)Nc2cccc([N+](=O)[O-])c2)Cc2ccc(Cl)cc2)cc1 | 34.5%
45 | CCc1ccccc1NC(=O)CN(C)C(=O)COc1ccc(C)nc1[N+](=O)[O-] | -8.07%
46 | N#CC1=C(N)N(c2ccccc2)C2=C(C(=O)CCC2)C1c1ccccc1 (stereo not drawn) | 5.97%
47 | CN(c1ccc(C(=O)NCCC2=CCCCC2)cc1)S(C)(=O)=O | 32.9%
48 | COc1cc(NC(=O)c2cc([N+](=O)[O-])ccc2Br)ccc1NC(=O)c1ccco1 | 38.2%
49 | CCCCC(C(=O)OCC(=O)c1ccc(OC)cc1)N1C(=O)c2ccccc2C1=O (stereo not drawn) | -100% (active)
50 | CCC(C)NC(=O)c1ccc(N2CCC3(CC2)OCCO3)c([N+](=O)[O-])c1 (stereo not drawn) | 36.6%
51 | Clc1cccc(CN2COc3c(cc(Cl)c4cccnc34)C2)c1 | -27.1%
52 | CCOc1cc(/C=N/NC(=O)OC)ccc1OCCSc1ccc(Cl)cc1 | 45.6%
53 | C=CCNCCCCOc1ccccc1 | -6.05%
54 | COc1ccc(N2CCN(C3CC(=O)N(c4ccc5c(c4)OCCO5)C3=O)CC2)cc1 (stereo not drawn) | -84.9% (active)
55 | Cc1ccc(SC(=O)COc2ccc(C)c(C)c2)cc1 | -106% (active)
56 | CCOc1cccc(NC(=O)CC#N)c1 | -1.74%
57 | Cc1ccn(-c2cccc(-n3ccc(C)n3)n2)n1 | -4.25%
58 | NC1=NC(=O)C(Cc2cccc(Cl)c2)S1 (stereo not drawn) | 22.5%
